# Measured values: PubChem BioAssay AID2149 (The Scripps Research Institute Molecular Screening Center, 2009)
# Among all 2,400 compounds or so, about 1,800 (75%) were called active. The set was probably picked from earlier hits. Not all results are given here. Unmarked numbers belong to inactive results.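 Rule for the calls: active = inhibition above the primary screen limit, the mean inhibition of all tested compounds plus 3 SD (cut at about 25% in these data); inactive = the rest.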
# Tested on: tRNA 2'-phosphotransferase TPT1 [Candida albicans SC5314]
# Assay: tRNA 2'-phosphotransferase enzyme inhibition – biochemical, fluorescence polarization, triplicate, confirmation (AID 2149)
# Settings: recombinant caTPT1, fluorescence polarization, RNase T1 coupled; at 5 µM; hits give high values
row,SMILES,inhibition
1,N#C/C(=C/c1ccc(N2CCOCC2)o1)C(=O)N1CCOCC1,184% (active)
2,COc1cc(/C=C2/C(=O)NN(c3cccc(Cl)c3)C2=O)cc(Br)c1O,153% (active)
3,Cc1cccn2c(=O)c(/C=C3\SC(=S)N(CC(C)C)C3=O)c(NCCCOC(C)C)nc12,119% (active)
4,CC1=CC2=NC(=O)/C(=C/c3coc4ccccc4c3=O)C(=N)N2O1,34% (active)
5,CCOc1nnc(C)c2c(C)n(-c3cccc(Cl)c3)nc12,76.5% (active)
6,Nc1nonc1-n1nnc(C(=O)N/N=C/c2cc(Br)ccc2O)c1CSC1=NCCS1,37.7% (active)
7,C=CCC1=C/C(=C\c2c(N)n3nc(CC(=O)N4CCOCC4)sc3nc2=O)C=C(OC)C1=O,104% (active)
8,Cc1c(-c2ccccc2)cn2c1-c1ccc(C)n1CC2,32.8% (active)
9,CCOc1cc(/C=C(\C#N)c2nc(-c3cccs3)c(NC(C)=O)s2)ccc1O,90.5% (active)
10,CCOc1ccc(/C=C2\SC(=S)N(NC(=O)c3ccncc3)C2=O)cc1OC,51.7% (active)
11,O=C(Nc1ccc(S(=O)(=O)Nc2nccs2)cc1)c1cc(-c2ccncc2)nc2ccccc12,49.1% (active)
12,CN(C)CCCn1c(N)c(C#N)c2nc(C#N)c(C#N)nc21,45.1% (active)
13,Cc1nc2ccccc2nc(=O)c1NNc1ccc([N+](=O)[O-])cc1,35.8% (active)
14,Cc1cc(O)c(C(=O)/C=C/c2c(F)c(F)c(F)c(F)c2F)c(=O)o1,63.4% (active)
15,COc1ccc(C2=NN(C(=O)c3ccccc3C(=O)O)C(c3ccccc3O)C2)cc1 (stereo not given),26.3% (active)
16,Cc1ccc(-n2c(C)cc(/C=N/Nc3ccc([N+](=O)[O-])cn3)c2C)c(C)c1,60.9% (active)
17,Cc1ccc(Nc2nc(Cl)c(C=O)s2)cc1,67.3% (active)
18,COc1cc(N2CCCC2)c(OC)cc1/C=C(/C#N)c1cccc(Br)c1,68.1% (active)
19,O=C(CN1C(=O)c2ccccc2C1=O)NCc1ccc(C(=O)O)cc1,14.3%
20,O=C(/C=C/c1ccc(N2CCOCC2)cc1)c1ccccc1,84.6% (active)
21,O=C(N/N=C/c1sc(N2CCCCC2)nc1-c1cccs1)c1cccnc1,44.1% (active)
22,Cc1cc(C)c(/C=C2\C(=O)Nc3ccccc32)[nH]1,113% (active)
23,CCOC(=O)/C(C#N)=C/c1ccc(N2CCN(Cc3ccccc3)CC2)cc1,81.9% (active)
24,COc1cc(/C=C(\C#N)c2nc3ccccc3[nH]2)ccc1O,112% (active)
25,COc1cc(/C=C(\C#N)c2nc3c(s2)CC(C)CC3)ccc1O (stereo not given),130% (active)

row,SMILES,inhibition
1,Cc1ccc2cc(/C=N/Nc3ccc(C(=O)O)cc3)c(Cl)nc2c1,35.9% (active)
2,COc1ccccc1/C=N/Nc1nc(C)c(C(C)=O)s1,33.1% (active)
3,Cn1c2ccccc2c2cc(/C=C(\NC(=O)c3ccccc3)C(=O)NCC(=O)O)ccc21,80.3% (active)
4,O=S(=O)(O)Oc1c[nH]c2ccccc12,35.9% (active)
5,O=C(NNc1c2ccccc2nc2ccccc12)c1cc2ccccc2cc1O,38.5% (active)
6,C[n+]1ccc(/C=C/c2c[nH]c3ccccc23)cc1,56.5% (active)
7,O=C1NC(=O)C2C1C(c1ccc([N+](=O)[O-])cc1)=NN2Cc1ccccc1 (stereo not given),33.2% (active)
8,CCOC(=O)/C(C#N)=C/c1ccc(N2CCCCC2)cc1,126% (active)
9,O=C(O)C(c1ccccc1)N1C(=O)/C(=C\c2ccc(-c3cccc(Cl)c3)o2)SC1=S (stereo not given),151% (active)
10,CCOC(=O)C1=C(C)Nc2sc(C(=O)c3ccc(Br)cc3)c(N)c2C1c1ccc(C(=O)OC)cc1 (stereo not given),29.3% (active)
11,Cc1sc2nc(COC(=O)C(NC(=O)c3ccc(Cl)cc3Cl)C(C)C)[nH]c(=O)c2c1C (stereo not given),55.1% (active)
12,CC(C)(C)c1ccc(/C=C2\Oc3c(ccc(O)c3CN3CCN(CCO)CC3)C2=O)cc1,37.2% (active)
13,CCN(CC)c1ccc2cc(C(N)=O)/c(=N\NC(=O)c3ccncc3)oc2c1,139% (active)
14,Cc1c(C(=O)OC(C)C)sc(NC(=O)c2cccnc2)c1C#N,26% (active)
15,CN1C(=O)/C(=C/C=C2\SCCN2C)OC1=S,172% (active)
16,Cn1ccc(=NC=C(C#N)C#N)c2ccccc21,25.4% (active)
17,Fc1ccc2nc(Nc3nc4c(s3)CCCC4)sc2c1,28.4% (active)
18,CC(=O)c1cc(NC(=O)c2ccccc2)c(=O)oc1/C=C/N(C)C,118% (active)
19,CC(=O)n1c(C=Nc2ccccc2)c(O)c2ccccc21,73.1% (active)
20,COc1ccc(N=C(C)c2sc3ccccc3c2O)cc1,70.2% (active)
21,CCOC(=O)c1c(NC(=S)Nc2ccccc2)sc2c1CCN(C)C2,42.8% (active)
22,CCOc1ccc2nc(/N=C/c3nc(-c4ccccc4)oc3O)sc2c1,58.6% (active)
23,O=C(C[n+]1cc(Br)cc2ccccc21)c1ccc(F)cc1,37.5% (active)
24,O=C1Nc2cc(C(=O)N3CCN(c4ccc(F)cc4)CC3)ccc2NC1CSCc1cccc(F)c1 (stereo not given),112% (active)
25,CC1CCN(C(=O)c2ccc3c(c2)NC(=O)CN3)CC1,39.9% (active)

row,SMILES,inhibition
1,Cn1cccc1/C=C1\SC(=S)N(NC(=O)c2ccc(Cl)cc2)C1=O,101% (active)
2,CCN1/C(=C/c2ccc3ccc(C)cc3[n+]2CC)Sc2ccccc21,44.2% (active)
3,Cc1ccc2[nH]c(=O)c(CN3CCCCC3)c(-c3ccccc3)c2c1,2.06%
4,Oc1ccc(/C=N/Nc2nc(-c3ccccc3F)nc3ccccc23)c(O)c1,29.1% (active)
5,CN1C(=O)/C(=C\c2ccc(-c3ccccc3)o2)SC1=S,79.6% (active)
6,NNC(=O)c1oc2nc(-c3ccccc3)cc(-c3ccco3)c2c1N,31.5% (active)
7,Cc1cccc(COc2ccccc2/C=N/Nc2ccc([N+](=O)[O-])cc2)c1,90.6% (active)
8,CCCOc1ccc(Cn2c(O)cc(=O)[nH]c2=O)cc1,22.1%
9,N#C/C(=C\c1ccc(N2CCOCC2)o1)C(=O)N1CCOCC1,170% (active)
10,O=[N+]([O-])c1ccc(N/N=C/c2ccccc2)cc1,41.6% (active)
11,Cc1cc(/C=N/Nc2ccc([N+](=O)[O-])cn2)c(C)n1-c1cccc(C(=O)O)c1,54.5% (active)
12,Cc1ccc(CSCC2Nc3ccc(C(=O)N4CCN(c5ccc(F)cc5)CC4)cc3NC2=O)cc1 (stereo not given),16.1%
13,N#C/C(=C/c1ccc(N2CCCCC2)o1)C(=O)NCCc1c[nH]c2ccccc12,191% (active)
14,Cc1cccc(NC(=O)c2ccc(COc3ccccc3[N+](=O)[O-])o2)n1,7.02%
15,Cc1ccc(C)c2[nH]c(=O)c(CCNC(=O)CC(C)C)cc12,3.97%
16,CC(C)c1ccc(Nc2nnc(SCC(=O)c3nnc(-c4ccccc4)o3)s2)cc1,21.4%
17,CN=c1scc(-c2cc(OC)ccc2OC)n1/N=C/c1c(C)[nH]c2ccccc12,22.2%
18,CS(=O)(=O)c1ccc2c(c1)SC1=NC(=O)/C(=C/c3ccco3)C(=N)N12,44.3% (active)
19,Cc1cccc2cc3c(N)c(C(=O)N4CCCc5ccccc54)sc3nc12,51.9% (active)
20,NC(=O)c1c(Nc2nc3c(F)cccc3s2)sc2c1CCCC2,92.7% (active)
21,COc1cc(/C=C2/SC(=S)N(Cc3ccccc3)C2=O)cc(OC)c1O,98.5% (active)
22,Cc1cc(/C=C2/SC(=O)N(CC(=O)N3CCCC3)C2=O)ccc1N1CCOCC1,63.5% (active)
23,COc1cc2c(cc1O)[C@H](Cc1ccc(Oc3cc(C[C@@H]4NCCc5cc(OC)c(O)cc54)ccc3O)cc1)NCC2,33.8% (active)
24,CCN1/C(=C\c2ccc3ccccc3[n+]2CC)Sc2cc(C)ccc21,78.3% (active)
25,CC[n+]1cc(C)ccc1/C=C/c1ccc(N(C)C)cc1,42.1% (active)

row,SMILES,inhibition
1,O=C(Cc1nc2ccccc2[nH]c1=O)c1ccc(Cl)cc1,57.8% (active)
2,Cc1ccc(-c2nn(-c3ccccc3)cc2/C=C2\SC(=S)N(CCCCCC(=O)O)C2=O)o1,68.6% (active)
3,CN1/C(=c2/s/c(=C3/C(=O)N(c4ccccc4)NC3=Nc3ccccc3)n(C)c2=O)C(C)(C)c2ccccc21,81% (active)
4,COC(=O)c1[nH]c2cccc(C)c2c1NC(=O)CN1CCCc2ccccc21,19%
5,Nc1c(C(=O)c2cccs2)sc2nsc(SCCN3CCCCC3)c12,67.7% (active)
6,CCOc1ccc(-n2c(O)c(/C=N/c3ccnn3Cc3ccncc3)c3ccccc3c2=O)cc1,80.4% (active)
7,CSC1=N/C(=C\C=C\c2cccs2)C(=O)S1,52.8% (active)
8,Cc1ccc(Nc2ccccc2N)cc1,25.8% (active)
9,Cc1c(CC(=O)N2CCN(C(=O)C3COc4ccccc4O3)CC2)c(=O)oc2c(O)c(O)ccc12 (stereo not given),7.54%
10,CCn1c(/C=C/c2ccc([N+](=O)[O-])o2)nc2ccccc2c1=O,36.7% (active)
11,CN(C)c1ccc(/C=C2\NC(=S)N(Cc3ccccc3)C2=O)cc1,160% (active)
12,Cc1ccc(CC2S/C(=C(/C#N)C(=O)N3CCOCC3)N(c3ccccc3)C2=O)cc1 (stereo not given),9.14%
13,CN1/C(=C\C=C2\N=C(c3ccc(F)cc3)OC2=O)C(C)(C)c2ccccc21,151% (active)
14,Cc1ccc(N=C2NC(=O)/C(=C/C=C/c3ccco3)S2)cc1C,23.8%
15,COc1ccc(Cc2nc(-c3ccccn3)no2)cc1OC,8.13%
16,CCC(=C/c1sc2ccc3ccccc3c2[n+]1C)/C=C1\Sc2ccc3ccccc3c2N1C,84.5% (active)
17,CCCCCCc1cc2cc(-c3nnc(-c4ccccc4)o3)c(=O)oc2cc1O,117% (active)
18,CCN(CC)c1ccc(/C=N/Nc2nc(C)cc(C)n2)c(O)c1,34% (active)
19,N#C/C(=C(/O)COC(=O)COc1ccc(Cl)cc1)c1nc2ccccc2[nH]1,40.6% (active)
20,Cc1ccc(S(=O)(=O)N(C)c2nc3ccccc3n3c(C(C)C)nnc23)cc1,-0.34%
21,CN(c1ccccc1)c1ccc(/C=c2\s/c(=C(/C#N)C(=O)C(C)(C)C)n(Cc3ccco3)c2=O)cc1,127% (active)
22,N#CC1=C(N)Oc2c(sc3ccccc23)C1c1ccco1 (stereo not given),78.6% (active)
23,CCOC(=O)c1c(CC(C)C)csc1/N=C/C1=C(O)CCCC1=O,11.9%
24,CCN(CC)C(=O)CSC(Nc1cccc(F)c1)=C(C#N)C#N,46.5% (active)
25,CCC(c1nnnn1Cc1ccco1)N(Cc1cc2cc(OC)ccc2[nH]c1=O)C1CCCCC1 (stereo not given),13.7%
